Compound activity (PubChem)
Only some compounds are listed: those with a hit (about 11% of all), similar ones and a draw of the others.
Pf growth 96h = inhibits malaria parasite growth, 96 h; Potency, µM (doses to about 28.7 µM), for the others: at the highest dose activity change, negative = inhibition, actives largely listed as inhibitors; AID 504834; P. falciparum luciferase reporter growth, 96 h; actives 6.9% (n = 320,000); note: % is set by controls: 0 for no effect and ±100 for the full control effect
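Delayed-death screen, second-generation endpoint: infected erythrocytes, 2% hematocrit, 0.05% parasitemia final; 96 hours at 37 C, 5% CO2; luciferase detection reagent; luminescence decrease equals reduced growth.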
Vaccinia Venus = vaccinia inhibition (Venus reporter) | Vaccinia virus Venus reporter expression, fluorescence | Potency, µM (highest dose often 36.5 µM), for inactives: at the top dose activity change, negative = inhibition, actives largely listed as inhibitors | actives 0.46% (n = 330,000) | AID 720580; calls by dose curve; tested in A549 cells; note: % is set by controls: 0 for no effect and ±100 for the full control effect; nearly all actives have a fitted effect of over 30% in size
Pf growth 48h = P. falciparum growth inhibition at 48 hours (one generation); P. falciparum luciferase growth in erythrocytes, 48 h; Potency, µM (doses to about 28.7 µM), for the others: at the highest dose activity change, negative = inhibition, actives largely listed as inhibitors; actives 5.9% (n = 310,000); AID 504832; note: % is set by controls: 0 for no effect and ±100 for the full control effect
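Growth was read as firefly luciferase luminescence after a 48 h, 37 C, 5% CO2 exposure of compounds to reporter-bearing P. falciparum cultures (0.1% parasitemia, 2% hematocrit final) in Albumax-supplemented RPMI 1640.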
NS1 function inh = blocks influenza NS1 protein function | Potency, µM (highest dose often 46.1 µM), without a hit: at the top dose activity, positive = more growth | actives 0.4% (n = 270,000) | AID 2326; calls by dose curve; note: actives are rising curves; nearly all actives have a fitted effect of over 50% in size
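In this qHTS, NS1 from influenza A is expressed in budding yeast, where it slows growth. Cells are switched from glucose to 2% galactose medium (pH 6.0, -URA), treated with compound, and growth recovery is read at OD600.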
HCV inh = inhibitors of hepatitis C virus infection; actives 3.4% (n = 340,000); Potency, µM (series often up to 41.8 µM), without a hit: at the top dose activity change, negative = inhibition, most hits filed as inhibitors; Huh7.5.1 HCVcc-Cre infection, luciferase reporter, 44 h; AID 651820; note: % is set by controls: 0 for no effect and ±100 for the full control effect
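Compounds are dispensed onto cells plated 4 h earlier at 1,000 per well, with HCVcc-Cre virus (about 0.5 moi) added next. Following 44 h of culture, luminescent signal is measured for 15 sec after 15 min with substrate at room temperature.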
Vaccinia mCherry = inhibitors of vaccinia virus infection (mCherry reporter signal); Vaccinia virus mCherry reporter infection, fluorescence; Potency, µM (series often up to 36.5 µM), for inactives: at the top dose activity change, negative = inhibition, actives largely listed as inhibitors; actives 0.63% (n = 310,000); AID 720579; calls by dose curve; tested in A549 cells; note: % is set by controls: 0 for no effect and ±100 for the full control effect; nearly all actives have a fitted effect of over 35% in size
* hit, by the source's call; [ ] = dose if it differs, or a comment. Unless noted, calls come from the whole dose curve; as a rule, active = well fitted inhibition curve with a large enough effect; inconclusive = small, poorly fitted or top-dose-only effect, or another doubt; inactive = no such curve, though single readings can be large or run the other way. Potency is the fitted concentration of half-maximal effect.

For Cc1cccc(/C=C2/S/C(=N/N=C3\CC4CCC3(C)C4(C)C)NC2=O)c1 (stereo not drawn) the results were Pf growth 96h 8.3µM*, Vaccinia Venus 1%, Pf growth 48h inconclusive, NS1 function inh 16% and HCV inh inconclusive.
Cn1cnc(S(=O)(=O)NCc2ccccc2)c1 was read as Pf growth 96h -21%, Vaccinia Venus -5%, Pf growth 48h 5%, NS1 function inh -1%, HCV inh 39% and Vaccinia mCherry -14%.
`Cc1c(NC(=S)NC(=O)c2ccccc2Cl)c(=O)n(-c2ccccc2)n1C` gave Pf growth 96h -14%, Vaccinia Venus 3%, Pf growth 48h 4%, NS1 function inh -3%, HCV inh -1% and Vaccinia mCherry -14%.
`CC(=O)c1cccc(Nc2cc(C)nc3c(C)cccc23)c1` gave Pf growth 96h -105%, Vaccinia Venus -22%[7.34 µM], Pf growth 48h 12µM*, NS1 function inh 0%, HCV inh -17% and Vaccinia mCherry -14%[7.34 µM].
`O=C(NCc1ccccn1)c1ccc(CNS(=O)(=O)c2cccc(C(F)(F)F)c2)cc1` gave Pf growth 96h 22%, Vaccinia Venus -7%, Pf growth 48h 1%, NS1 function inh -3%, HCV inh 0% and Vaccinia mCherry inactive.
Screening O=C(NCC1CCCO1)c1ccccc1NS(=O)(=O)c1cccs1 (stereo not drawn) returned Pf growth 96h inconclusive, Vaccinia Venus -3%, Pf growth 48h -1%, NS1 function inh 2%, HCV inh 6% and Vaccinia mCherry inactive.
Screening CCCn1c(C)cc(=O)c2cc(NC(=O)c3cnccn3)ccc21 returned Pf growth 96h 22%, Vaccinia Venus -4%, Pf growth 48h 30%, NS1 function inh -7%, HCV inh 2.2µM* and Vaccinia mCherry -20%.
Screening COCCN1CCCC(CNCc2cn(C)nc2-c2ccc(Oc3ccccc3)cc2)C1 (stereo not drawn) returned Pf growth 96h inconclusive, Pf growth 48h 6.6µM*, NS1 function inh 2% and HCV inh 14µM*.
O=C(O)CSCC(=O)N1CCN(c2ncnc3scc(-c4ccccc4)c23)CC1 was read as Pf growth 96h -28%, Pf growth 48h -11%, NS1 function inh 8% and HCV inh 10%.
CCN(CC)S(=O)(=O)c1cc(NC(=O)C(C)N2CCc3ccccc32)ccc1C (stereo not drawn) was read as Pf growth 96h 10µM*, Vaccinia Venus -6%, Pf growth 48h inconclusive, HCV inh inconclusive and Vaccinia mCherry inconclusive.
COc1cc2c(cc1NC(=O)Nc1ccccc1)oc1ccccc12 was read as Pf growth 96h 28%, Vaccinia Venus inconclusive, Pf growth 48h -10%, NS1 function inh -63% and HCV inh 5µM*.
Screening CCOC(=O)c1c(C)oc2nc(C)nc(NCc3ccccc3OCC)c12 returned Vaccinia Venus -9% and Vaccinia mCherry -4%.
For CC1(C)CC(=O)C=C(Nc2cc(-c3ccccc3)[nH]n2)C1 the results were Pf growth 96h inactive, Pf growth 48h 33%, NS1 function inh 9% and HCV inh -20%.
`CCc1nnc(NC(=O)CSc2nc3c([nH]c4ccccc43)c(=O)n2-c2ccc(C)cc2)s1` gave Vaccinia Venus -16% and Vaccinia mCherry -25%.
For O=C(NCCc1ccccc1)c1ccccc1NC(=O)C1CCCO1 (stereo not drawn) the results were Pf growth 96h inconclusive, Vaccinia Venus -2%, Pf growth 48h 101%, NS1 function inh 1%, HCV inh 12% and Vaccinia mCherry inactive.
`CCOC(=O)Cc1csc(SCC(=O)Nc2cc(Cl)ccc2Oc2ccccc2)n1` gave Vaccinia Venus -28%, Pf growth 48h -19%, NS1 function inh 8% and HCV inh 10µM*.
Screening COC(=O)Nc1ccc(S(=O)(=O)Nc2ccc(O)cc2)cc1 returned Pf growth 96h 45%, Vaccinia Venus -22%, Pf growth 48h inconclusive, NS1 function inh 11%, HCV inh inconclusive and Vaccinia mCherry -15%.
For CC(C)N1CCc2c(sc(NC(=S)NC(=O)c3ccccc3)c2C#N)C1 the results were Pf growth 96h 0.47µM*, Vaccinia Venus -13%, Pf growth 48h 10µM*, NS1 function inh 15%, HCV inh -23% and Vaccinia mCherry -16%.
O=C(NC(=S)NCc1ccc(-c2nc3ccccc3s2)cc1)c1ccco1 was read as Pf growth 96h 15µM*, Vaccinia Venus inconclusive, Pf growth 48h 185%, NS1 function inh 4%, HCV inh 4% and Vaccinia mCherry inconclusive.
For CC(=O)c1c[nH]c(C(=O)NCC2CCCO2)c1 (stereo not drawn) the results were Pf growth 96h 46%, Pf growth 48h 11%, NS1 function inh -2% and HCV inh 1%.
`COc1cc(/C=C(\C#N)C(=O)Nc2ccc(SC(F)F)cc2)cc(OC)c1OC` gave Pf growth 96h 5.2µM*, NS1 function inh -5% and HCV inh -23%.
COc1cc(/C=N/n2c(-c3n[nH]c4c3CCC4)n[nH]c2=S)cc(OC)c1O was read as Pf growth 96h 21%, Vaccinia Venus 8%, Pf growth 48h -12%, NS1 function inh -5%, HCV inh 6% and Vaccinia mCherry -6%.
Cc1csc(CNC(=O)C2CCC(=O)N(CCCc3ccccc3)C2)n1 (stereo not drawn) was read as Pf growth 96h inconclusive, Pf growth 48h 10%, NS1 function inh 2% and HCV inh 15%.
Screening CCOC(=O)c1nnn(-c2nonc2N)c1-c1ccc(OC)cc1 returned Pf growth 96h inconclusive, Vaccinia Venus -17%, Pf growth 48h 2.1µM*, NS1 function inh -3% and HCV inh 12%.
